From publication PMC11006913 come the findings set out here.

Holding throughout (assay): PBM; 200 nM protein, PBS
Settings in all cases: dsDNA, one strand shown

Test [1] concerns the target HESX1 (Homo sapiens, UniProt Q9UBX0 95-180, R165K).
In test [2] the target is HESX1 (Homo sapiens, UniProt Q9UBX0 95-180).
Test [3] addresses HESX1 (Homo sapiens, UniProt Q9UBX0 95-180, R109Q).
For test [4], the target named is HESX1 (Homo sapiens, UniProt Q9UBX0 95-180, P111T).
Test [5] concerns the target HESX1 (Homo sapiens, UniProt Q9UBX0 95-180, F115L).

HESX1 (Homo sapiens, UniProt Q9UBX0 95-180, P111T), sequence (Q9UBX0 95-180 P111T): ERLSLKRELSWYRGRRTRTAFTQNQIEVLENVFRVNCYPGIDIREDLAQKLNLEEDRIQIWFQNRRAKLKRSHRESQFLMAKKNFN
HESX1 (Homo sapiens, UniProt Q9UBX0 95-180, R165K), sequence (Q9UBX0 95-180 R165K): as the sequence (Q9UBX0 95-180 P111T) above, with T17P, R71K counted along it
HESX1 (Homo sapiens, UniProt Q9UBX0 95-180), sequence (Q9UBX0 95-180): as the sequence (Q9UBX0 95-180 P111T) above, with T17P counted along it
HESX1 (Homo sapiens, UniProt Q9UBX0 95-180, F115L), sequence (Q9UBX0 95-180 F115L): as the sequence (Q9UBX0 95-180 P111T) above, with T17P, F21L counted along it
HESX1 (Homo sapiens, UniProt Q9UBX0 95-180, R109Q), sequence (Q9UBX0 95-180 R109Q): as the sequence (Q9UBX0 95-180 P111T) above, with R15Q, T17P counted along it

Turning to GGCGCTAC, the binding signal was 6.32 upbm affinity estimate (log intensity, higher = more binding, comparable within an allelic series) in the test with HESX1 [1]; 6.38 upbm affinity estimate (log intensity, higher = more binding, comparable within an allelic series) with HESX1 [2]; 6.35 upbm affinity estimate (log intensity, higher = more binding, comparable within an allelic series) with HESX1 [3]; 6.43 upbm affinity estimate (log intensity, higher = more binding, comparable within an allelic series) with HESX1 [4]; 6.32 upbm affinity estimate (log intensity, higher = more binding, comparable within an allelic series) in the test with HESX1 [5].
Turning to CAGAACGC, the binding signal with HESX1 [1] was 6.46 upbm affinity estimate (log intensity, higher = more binding, comparable within an allelic series); in the test with HESX1 [2], 6.44 upbm affinity estimate (log intensity, higher = more binding, comparable within an allelic series); with HESX1 [3] it was 6.49 upbm affinity estimate (log intensity, higher = more binding, comparable within an allelic series); in the test with HESX1 [4] it was 6.34 upbm affinity estimate (log intensity, higher = more binding, comparable within an allelic series); in the test with HESX1 [5], 6.48 upbm affinity estimate (log intensity, higher = more binding, comparable within an allelic series).
With GAAGTCGC, the binding signal with HESX1 [1] was 6.48 upbm affinity estimate (log intensity, higher = more binding, comparable within an allelic series); with HESX1 [2], 6.36 upbm affinity estimate (log intensity, higher = more binding, comparable within an allelic series); with HESX1 [3], 6.51 upbm affinity estimate (log intensity, higher = more binding, comparable within an allelic series); in the test with HESX1 [4], 6.43 upbm affinity estimate (log intensity, higher = more binding, comparable within an allelic series); in the test with HESX1 [5] it was 6.56 upbm affinity estimate (log intensity, higher = more binding, comparable within an allelic series).
For CAGGTCGG, the binding signal is 6.41 upbm affinity estimate (log intensity, higher = more binding, comparable within an allelic series) in the test with HESX1 [1]; 6.42 upbm affinity estimate (log intensity, higher = more binding, comparable within an allelic series) in the test with HESX1 [2]; 6.6 upbm affinity estimate (log intensity, higher = more binding, comparable within an allelic series) with HESX1 [3]; 6.48 upbm affinity estimate (log intensity, higher = more binding, comparable within an allelic series) with HESX1 [4]; 6.57 upbm affinity estimate (log intensity, higher = more binding, comparable within an allelic series) with HESX1 [5].
For CAGTGTCG, the binding signal in the test with HESX1 [1] was 6.55 upbm affinity estimate (log intensity, higher = more binding, comparable within an allelic series); in the test with HESX1 [2] it was 6.52 upbm affinity estimate (log intensity, higher = more binding, comparable within an allelic series); with HESX1 [3], 6.61 upbm affinity estimate (log intensity, higher = more binding, comparable within an allelic series); in the test with HESX1 [4], 6.51 upbm affinity estimate (log intensity, higher = more binding, comparable within an allelic series); with HESX1 [5] it was 6.58 upbm affinity estimate (log intensity, higher = more binding, comparable within an allelic series).
Take AGCACGCT: the binding signal was 6.37 upbm affinity estimate (log intensity, higher = more binding, comparable within an allelic series) with HESX1 [1]; 6.39 upbm affinity estimate (log intensity, higher = more binding, comparable within an allelic series) with HESX1 [2]; 6.5 upbm affinity estimate (log intensity, higher = more binding, comparable within an allelic series) with HESX1 [3]; 6.4 upbm affinity estimate (log intensity, higher = more binding, comparable within an allelic series) with HESX1 [4]; 6.46 upbm affinity estimate (log intensity, higher = more binding, comparable within an allelic series) with HESX1 [5].
As to CCAGCCCA, the binding signal with HESX1 [1] was 6.4 upbm affinity estimate (log intensity, higher = more binding, comparable within an allelic series); in the test with HESX1 [2], 6.43 upbm affinity estimate (log intensity, higher = more binding, comparable within an allelic series); with HESX1 [3], 6.47 upbm affinity estimate (log intensity, higher = more binding, comparable within an allelic series); with HESX1 [4] it was 6.48 upbm affinity estimate (log intensity, higher = more binding, comparable within an allelic series); with HESX1 [5], 6.55 upbm affinity estimate (log intensity, higher = more binding, comparable within an allelic series).
Regarding ACGCCTCG, the binding signal is 6.4 upbm affinity estimate (log intensity, higher = more binding, comparable within an allelic series) in the test with HESX1 [1]; 6.35 upbm affinity estimate (log intensity, higher = more binding, comparable within an allelic series) in the test with HESX1 [2]; 6.36 upbm affinity estimate (log intensity, higher = more binding, comparable within an allelic series) in the test with HESX1 [3]; 6.4 upbm affinity estimate (log intensity, higher = more binding, comparable within an allelic series) with HESX1 [4]; 6.44 upbm affinity estimate (log intensity, higher = more binding, comparable within an allelic series) with HESX1 [5].
As to CCGCTCCC, the binding signal is 6.47 upbm affinity estimate (log intensity, higher = more binding, comparable within an allelic series) with HESX1 [1]; 6.49 upbm affinity estimate (log intensity, higher = more binding, comparable within an allelic series) with HESX1 [2]; 6.46 upbm affinity estimate (log intensity, higher = more binding, comparable within an allelic series) with HESX1 [3]; 6.35 upbm affinity estimate (log intensity, higher = more binding, comparable within an allelic series) with HESX1 [4]; 6.43 upbm affinity estimate (log intensity, higher = more binding, comparable within an allelic series) with HESX1 [5].
Consider CGCCACGA, for which the binding signal was 6.55 upbm affinity estimate (log intensity, higher = more binding, comparable within an allelic series) in the test with HESX1 [1]; 6.36 upbm affinity estimate (log intensity, higher = more binding, comparable within an allelic series) with HESX1 [2]; 6.47 upbm affinity estimate (log intensity, higher = more binding, comparable within an allelic series) with HESX1 [3]; 6.47 upbm affinity estimate (log intensity, higher = more binding, comparable within an allelic series) in the test with HESX1 [4]; 6.57 upbm affinity estimate (log intensity, higher = more binding, comparable within an allelic series) in the test with HESX1 [5].
Turning to CACGGCTC, the binding signal is 6.57 upbm affinity estimate (log intensity, higher = more binding, comparable within an allelic series) with HESX1 [1]; 6.56 upbm affinity estimate (log intensity, higher = more binding, comparable within an allelic series) with HESX1 [2]; 6.55 upbm affinity estimate (log intensity, higher = more binding, comparable within an allelic series) with HESX1 [3]; 6.58 upbm affinity estimate (log intensity, higher = more binding, comparable within an allelic series) in the test with HESX1 [4]; 6.53 upbm affinity estimate (log intensity, higher = more binding, comparable within an allelic series) with HESX1 [5].
Regarding GCCGAAAC, the binding signal with HESX1 [1] is 6.58 upbm affinity estimate (log intensity, higher = more binding, comparable within an allelic series); with HESX1 [2], 6.54 upbm affinity estimate (log intensity, higher = more binding, comparable within an allelic series); with HESX1 [3] it was 6.57 upbm affinity estimate (log intensity, higher = more binding, comparable within an allelic series); with HESX1 [4] it was 6.61 upbm affinity estimate (log intensity, higher = more binding, comparable within an allelic series); in the test with HESX1 [5], 6.57 upbm affinity estimate (log intensity, higher = more binding, comparable within an allelic series).
For CAAGCTCA, the binding signal with HESX1 [1] is 6.51 upbm affinity estimate (log intensity, higher = more binding, comparable within an allelic series); with HESX1 [2] it was 6.47 upbm affinity estimate (log intensity, higher = more binding, comparable within an allelic series); in the test with HESX1 [3] it was 6.46 upbm affinity estimate (log intensity, higher = more binding, comparable within an allelic series); with HESX1 [4], 6.46 upbm affinity estimate (log intensity, higher = more binding, comparable within an allelic series); with HESX1 [5], 6.53 upbm affinity estimate (log intensity, higher = more binding, comparable within an allelic series).
Turning to ACTCAATA, the binding signal with HESX1 [1] is 7.78 upbm affinity estimate (log intensity, higher = more binding, comparable within an allelic series); with HESX1 [2], 7.87 upbm affinity estimate (log intensity, higher = more binding, comparable within an allelic series); in the test with HESX1 [3], 7.28 upbm affinity estimate (log intensity, higher = more binding, comparable within an allelic series); with HESX1 [4] it was 7.59 upbm affinity estimate (log intensity, higher = more binding, comparable within an allelic series); with HESX1 [5] it was 7.33 upbm affinity estimate (log intensity, higher = more binding, comparable within an allelic series).
On to AGGTGGCC, for which the binding signal with HESX1 [1] was 6.42 upbm affinity estimate (log intensity, higher = more binding, comparable within an allelic series); with HESX1 [2], 6.42 upbm affinity estimate (log intensity, higher = more binding, comparable within an allelic series); with HESX1 [3], 6.5 upbm affinity estimate (log intensity, higher = more binding, comparable within an allelic series); in the test with HESX1 [4], 6.47 upbm affinity estimate (log intensity, higher = more binding, comparable within an allelic series); with HESX1 [5] it was 6.46 upbm affinity estimate (log intensity, higher = more binding, comparable within an allelic series).
With TGGCGCCA, the binding signal in the test with HESX1 [1] was 6.38 upbm affinity estimate (log intensity, higher = more binding, comparable within an allelic series); with HESX1 [2], 6.62 upbm affinity estimate (log intensity, higher = more binding, comparable within an allelic series); with HESX1 [3] it was 6.34 upbm affinity estimate (log intensity, higher = more binding, comparable within an allelic series); with HESX1 [4], 6.49 upbm affinity estimate (log intensity, higher = more binding, comparable within an allelic series); with HESX1 [5], 6.34 upbm affinity estimate (log intensity, higher = more binding, comparable within an allelic series).
AGTGTCGG: the binding signal is 6.51 upbm affinity estimate (log intensity, higher = more binding, comparable within an allelic series) with HESX1 [1]; 6.53 upbm affinity estimate (log intensity, higher = more binding, comparable within an allelic series) with HESX1 [2]; 6.58 upbm affinity estimate (log intensity, higher = more binding, comparable within an allelic series) in the test with HESX1 [3]; 6.56 upbm affinity estimate (log intensity, higher = more binding, comparable within an allelic series) with HESX1 [4]; 6.55 upbm affinity estimate (log intensity, higher = more binding, comparable within an allelic series) in the test with HESX1 [5].
For the sequence TGAGCGCA, the binding signal is 6.52 upbm affinity estimate (log intensity, higher = more binding, comparable within an allelic series) with HESX1 [1]; 6.51 upbm affinity estimate (log intensity, higher = more binding, comparable within an allelic series) with HESX1 [2]; 6.51 upbm affinity estimate (log intensity, higher = more binding, comparable within an allelic series) in the test with HESX1 [3]; 6.49 upbm affinity estimate (log intensity, higher = more binding, comparable within an allelic series) with HESX1 [4]; 6.46 upbm affinity estimate (log intensity, higher = more binding, comparable within an allelic series) in the test with HESX1 [5].
Take TGTGATAA: the binding signal is 7.98 upbm affinity estimate (log intensity, higher = more binding, comparable within an allelic series) with HESX1 [1]; 8.21 upbm affinity estimate (log intensity, higher = more binding, comparable within an allelic series) with HESX1 [2]; 7.65 upbm affinity estimate (log intensity, higher = more binding, comparable within an allelic series) in the test with HESX1 [4].
